CHT block: inhibitors of human choline transporter CHT; CHT-expressing cells, membrane potential dye, choline response; stronger effect = lower value; B-score at 10 µM; hit rate 0.86% among 310,000;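 active means B-score over 3 SD under the library average, and starting fluorescence ratio not unusually high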;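 further: choline stimulus applied at its EC90 after an EC20 pre-addition; B-score computed on integrated fluorescence ratio after choline addition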
VLA-4 inh: inhibition in a human VLA-4 binding assay. P13612. VLA-4 expressing cells, ligand binding flow cytometry. inhibition, % (about 7 µM as worked out from the volumes in the protocol). hit rate 0.2% among 330,000. AID 2557; in the data active means inhibition above about 50%
HIF act: HIF pathway transcriptional activation. hit rate 0.32% among 300,000. activation, % at 7.5 µM (by protocol). U2OS HRE-luciferase reporter, luminescence; normalized: DMSO 0%, desferrioxamine 100%;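 active means mean activation of at least 10% of the iron chelator positive control signal, with at least half of replicates also reaching 10%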
CHT PAM: allosterically activates the human high affinity choline transporter; hit rate 0.49% among 310,000; Q9GZV3; B-score at 10 µM; CHT-expressing cells, membrane potential dye, choline EC20; stronger effect = higher value; LV-AA mutant CHT in HEK293 cells;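 active means initial fluorescence not abnormally high and integrated response B-score, plate-corrected, over 3 SD above library mean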
AI-2 QS mod: modulators of Vibrio harveyi AI-2 quorum sensing system | hit rate 0.4% among 300,000 | AID 2094 | Vibrio harveyi JMH597 AI-2 luminescence/OD600 ratio, 9 h; stronger effect = lower value; strain lacks LuxN and CqsS sensors; 0 = neutral-control median | activity change, % at 7.5 µM; in the data active means activity change below about -75%, passing the limit was not always enough;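 further: luminescence divided by OD600 gain over 9 h not by final OD600 alone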
Platelet DG rel: platelet dense granule release activity; hit rate 0.22% among 300,000; human platelet-rich plasma, SFLLRN dense granule ATP release, luminescence; inhibition, %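 (compounds screened at 7.5 µM in platelet-rich plasma)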;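 active means mean replicate score, as percent of positive control, at or above 50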
CHT block conf: human CHT inhibition, confirmatory screen. shares compounds with CHT block. CHT-expressing cells, choline membrane potential dye; LV-to-AA substituted CHT, HEK293 cells. CHT activity remaining % of control (stronger effect = lower value), % at 10 µM. hit rate 70% among 2,400. AID 493221;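 active means choline transporter activity left, mean of duplicates at 10 µM, below buffer-only control mean minus 3 SD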;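 further: depolarization triggered by choline at its EC90 following an EC20 pre-addition; 0% = hemicholinium-3 full block and 100% = buffer-only control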
HEK293 CHT ctr: activity in parental HEK293 cells lacking CHT | hit rate 4% among 2,400 | AID 493222 | shares compounds with CHT block | membrane potential dye, choline response; active = decrease or increase beyond buffer ±3SD | membrane potential ratio readout (active if shifted either direction beyond buffer ±3SD; no single direction) at 10 µM;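 further: parental cells lack the transporter so any hit is non-specific; ratio is peak minus trough fluorescence over baseline after EC90 choline challenge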
The depositor's hits bear a star; i = inactive; ? = inconclusive; nt = no result shown. This is a sample that favours compounds with a hit; in the whole collection about 2.2% have one here.

SMILES	CHT block	VLA-4 inh	HIF act	CHT PAM	AI-2 QS mod	Platelet DG rel	CHT block conf	HEK293 CHT ctr
COc1cccc(C(=O)C(C#N)=C(SC)SC)c1	-5.8*	31	2	i	10	-3	36%*	i
Cc1ccccc1NC(=O)N1CCc2ccccc2C1	-5.6*	14	1	i	-6	-3	i	i
Cc1ccccc1CC1(CO)CCCN(Cc2nc(-c3cccs3)oc2C)C1 (stereo not drawn)	-6.7*	11	0	i	15	5	i	i
Cc1ccc(-c2noc(-c3ccno3)n2)cc1	i	0	2	i	16	5	nt	nt
Clc1cccc(N2CCN(Cc3nc(-c4ccccc4)no3)CC2)c1	i	-17	0	i	19	3	nt	nt
COc1ccccc1C(=O)NC(=S)NNC(=O)c1sc2ccccc2c1Cl	-7*	-8	0	i	13	6	58%*	i
CCCc1cc(O)c2c(C)cc(=O)oc2c1	-7.6*	-24	nt	i	21	6	48%*	i
CCOC(=O)c1c(C)n(C)c2ccc(O)c(CN3CCN(C)CC3)c12	i	15	1	i	-4	-9	nt	nt
CN(C)C1=NCCN1CCc1ccccc1	i	11	nt	i	nt	nt	nt	nt
COc1cccc(/C=C/C(=O)OCC(=O)c2c(N)n(C)c(=O)n(C)c2=O)c1	nt	-6	nt	nt	nt	nt	nt	nt
COc1ccc(OC)c(/C=C2\SC(=S)N(NS(=O)(=O)c3ccccc3)C2=O)c1	-6.3*	3	-1	i	43	8	57%*	i
NC(=O)c1ccc(NC(=O)Cc2ccc(S(=O)(=O)N3CCCCC3)cc2)cc1	nt	-3	nt	nt	nt	nt	nt	nt
O=C(NC(=S)NNC(=O)[C@H]1C[C@@H]1c1ccccc1)c1cccc(F)c1	-7.8*	20	-1	i	?	12	49%*	i
CCCCN(C)C(=O)c1ccc(CS(=O)(=O)c2ccccc2C)o1	-5.3*	2	nt	i	22	14	i	i
S=C(NCCCN1CCOCC1)Nc1cccc(-c2nnc3n2CCCCC3)c1	-5.2*	-4	0	i	11	-1	61%*	i
CCCCn1c(N)c(N(CCC(C)C)C(=O)CSc2nncn2-c2ccccc2)c(=O)[nH]c1=O	nt	14	nt	nt	nt	nt	nt	nt
CC(Sc1nc2ccccc2s1)C(=O)Nc1nnc(C(C)C)s1 (stereo not drawn)	-5.3*	12	0	i	3	-2	i	i
Cc1ccccc1NC(=O)Cc1nc(COC(=O)c2ccc(Cl)nc2)cs1	i	34	0	i	17	4	nt	nt
NC(=O)c1sc2nc(-c3ccccc3)c3c(c2c1N)CCCC3	i	-1	2	i	9	-13	nt	nt
CCOC(=O)CC1=C(C(=O)OCC)C(c2cccs2)C(C#N)=C(N)O1 (stereo not drawn)	-5.3*	-2	0	i	-4	8	i	i
C=CCNc1nc2ccccc2nc1NS(=O)(=O)c1ccc(Br)cc1	-5.1*	-5	1	i	31	10	69%*	i
CCOC(=O)CNC(=O)CN1CCC(c2nc3ccccc3[nH]2)CC1	i	-5	1	i	13	-3	nt	nt
COC(CN(C)C(=O)c1ccc(CS(=O)(=O)c2ccccc2C)o1)OC	i	8	-3	i	18	4	nt	nt
CCC(C)(C)NC(=O)C1CC(=O)N(CCc2ccc(F)cc2)C1 (stereo not drawn)	i	0	1	i	8	1	nt	nt
C(=N\Nc1nncc2ccccc12)/c1ccccc1	i	19	2	i	16	9	nt	nt
SMILES	CHT block	VLA-4 inh	HIF act	CHT PAM	AI-2 QS mod	Platelet DG rel	CHT block conf	HEK293 CHT ctr
Cc1cc(C)n2nc(CNS(=O)(=O)c3ccc(C)c(C)c3)nc2n1	-6.9*	-4	0	i	29	0	i	i
CC(=O)Nc1ccc(S(=O)(=O)N[C@@H](C)C(=O)OCC(=O)NC2CCCC2)cc1	nt	-11	nt	nt	nt	nt	nt	nt
COc1ccc2c(c1)c(C(=O)CNc1nc(C)cs1)c(C)n2C	-5*	12	0	i	19	12	38%*	2.7*
O=C(O)COc1ccccc1/C=N/NC(=O)c1cc(-c2ccccc2)nc2ccccc12	i	3	0	i	18	0	nt	nt
CC1CCN(S(=O)(=O)c2cccc(C(=O)N3CCN(c4ccc(F)cc4)CC3)c2)CC1	i	1	2	i	10	-2	nt	nt
CCCCCn1c(CCNC(=O)CCC)nc2ccccc21	-6.2*	17	0	i	12	-1	60%*	i
CSc1nc2ccsc2c(=O)n1-c1ccccc1	i	10	-1	i	18	-12	nt	nt
O=C1Nc2ccc(S(=O)(=O)N3CCCC3)c3cccc1c23	i	4	0	i	11	4	nt	nt
CCCCN1C(=O)C(=O)N(CC(=O)Nc2cc(Cl)ccc2OC)C1=O	nt	9	nt	nt	nt	nt	nt	nt
CCOc1cc2c(cc1/C=C1/NC(=O)N(CC(=O)OC)C1=O)OCO2	i	-6	0	i	9	1	nt	nt
Cc1cc(C)c[n+](CC(=O)c2c(C)cc(C)c([N+](=O)[O-])c2C)c1	-7.9*	12	-2	i	8	1	45%*	i
O=C(Nc1ccc(S(=O)(=O)NCc2ccco2)cc1)C1CCCCC1	i	12	-1	i	20	-1	nt	nt

Screens from PubChem BioAssay.
